# Compound activity as filed in PubChem.
# HCT116 PTEN-null – suppresses growth of cells with PTEN deletion. HCT116 PTEN-null viability, CellTiter-Glo, 60 h; hits give low values. AID 827. actives 1.2% (n = 140,000). viability, % at 10 µM;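 active = viability at or below a set limit, 4 SD under the median of all tested compounds, cut at about 3.7% in these data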;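 also: PTEN knockout HCT116 line with beta catenin targeted HCT116 as companion control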
# Ins promoter up – MIN6 insulin promoter up-regulation. z-score at 5 µM. MIN6 insulin promoter-GFP reporter, high-content imaging; hits give high values. actives 0.3% (n = 190,000);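 active = z-score above 3 at 5 µM with at least 500 cells counted in the well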
# Insulin prom inh – TRM-6 insulin promoter activity inhibition | AID 1273 | inhibition, % at 2 µM | actives 0.9% (n = 130,000) | TRM-6 cells (human fetal islet line), insulin promoter-eGFP reporter, imaging; reporter expression induced with tamoxifen;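 active = inhibition above the mean plus 3 SD, with well images judged a real hit on visual review, cut at about 60% in these data, passing the limit was not always enough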
# Autophagy mod – autophagy modulation, high-content screen | calls only at 10 µM (by protocol) | MEF GFP-LC3 puncta imaging; test concentration mostly 10 µM | actives 0.98% (n = 190,000);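 active = percentage of spot-positive cells more than 3 SD above its plate mean, without a fluorescence outlier flag or 80% toxicity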
# L major viab – inhibitors of Leishmania major promastigote growth | Leishmania major promastigotes, resazurin fluorescence viability | inhibition, % at 10 µM | actives 9% (n = 200,000); in the data active = inhibition above about 50%;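 also: promastigotes grown with compound for 44 hours at 28 °C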
# HCT116 bCat-KO – beta-catenin-lacking colon tumor cell growth suppression; HCT116 beta-catenin knockout viability, CellTiter-Glo, 60 h; hits give low values; viability, % at 10 µM; actives 1.5% (n = 140,000); AID 818;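 active = viability at or under a set limit, the compound median less 4 SD, cut at about 6% in these data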
# Hits are given with their value; – = inactive; · = not tested or not shown; + = active, no number. This is a sample that favours compounds with a hit; in the whole collection about 9.6% have one here.
SMILES,HCT116 PTEN-null,Ins promoter up,Insulin prom inh,Autophagy mod,L major viab,HCT116 bCat-KO
COCc1cc(CN2CCCC(C(=O)c3cccc(C(F)(F)F)c3)C2)ccc1OC (centres undefined),·,–,·,–,92,·
O=C(COC(=O)c1ccccc1Br)NCc1ccccc1,–,–,–,–,59.9,–
COc1cccc(/C=C2\CCc3ccccc3C2=O)c1,·,–,·,·,·,·
O=c1c(S(=O)(=O)c2ccc(Cl)cc2)cn(Cc2ccccc2)c2ccc(F)cc12,–,–,–,–,91,–
CC1(C)CC(=O)C2=C(C1)Nc1ccccc1NC2c1ccccn1 (centres undefined),–,–,–,–,–,–
CN(Cc1ccccc1)CC(O)COc1ccc(CNCc2nccn2C)cc1 (centres undefined),·,–,·,–,–,·
c1ccc(CN2CCN(c3ncnc4c3[nH]c3ccccc34)CC2)cc1,–,–,–,–,89,3.9
CN(CC(=O)NCc1cccnc1)S(=O)(=O)c1ccc2c(c1)c(=O)n(C)c(=O)n2C,–,–,·,–,–,–
Cn1c(=O)c2c(nc(N3CCCCCC3)n2CCSc2nc3ccccc3o2)n(C)c1=O,–,–,·,–,–,–
Cc1ccc(C)c2[nH]c(=O)c(C(c3nnnn3C(C)(C)C)N3CC=C(c4ccc(F)cc4)CC3)cc12 (centres undefined),–,–,–,–,96.6,–
O=C(CN1CCN(c2ccc(Cl)cc2)CC1)Nc1ccc(F)cc1,–,·,–,–,–,–
O=C1/C(=C/c2cccc([N+](=O)[O-])c2)CSc2ccc(Cl)cc21,·,–,·,·,·,·
COc1ccccc1NC(=O)COC(=O)C1CC2C=CC1C2 (centres undefined),·,3,–,–,–,·
CC1CN(S(=O)(=O)c2ccc(C(=O)Nc3nnc(-c4ccc5c(c4)CCCC5)o3)cc2)CC(C)O1 (centres undefined),–,–,·,–,99,–
COc1cc(CNc2ccc(N3CCCC3)cc2)ccc1OCc1ccccc1F,–,–,–,–,–,–
CN1CCN(c2nc(-c3ccncc3)nc3ccccc23)CC1,–,–,–,–,100.2,–
O=C(CCSc1ccccn1)c1ccccc1,·,–,–,–,77,·
O=C(Nc1ccc(Cl)cc1F)C1CCN(S(=O)(=O)c2cccnc2)CC1,–,–,–,–,73,–
CCCCn1c(=N)n(CC(=O)C(C)(C)C)c2ccccc21,–,–,·,–,–,–
Cc1ccc2c(c1)c1c(n2C)-c2[nH]ncc2CC1,–,·,–,–,98.7,–
Cc1ccc(NC(=O)COc2ccccc2CNC(C)(C)CC(C)(C)C)cc1,1.8,–,–,–,100,1.4
CC(=O)N1CCc2ccc(S(=O)(=O)N3CCc4ccccc43)cc21,·,–,–,–,–,·
COc1cc(C(=O)NCc2nnc(SCC(=O)Nc3nc4ccccc4s3)o2)cc(OC)c1OC,–,–,–,–,71,–
CCc1ccccc1N(CC(=O)NCc1ccco1)C(=O)c1snc(C(N)=O)c1N,–,·,–,–,62,–
CN1CCN(C(=O)CSc2nc(-c3cccs3)cc(-c3cccs3)c2C#N)CC1,–,–,–,–,66,3.1
SMILES,HCT116 PTEN-null,Ins promoter up,Insulin prom inh,Autophagy mod,L major viab,HCT116 bCat-KO
COc1ccc(Cn2ccnc2)cc1[N+](=O)[O-],–,–,–,–,–,–
CCOc1cc(C)c(C(C)C)cc1S(=O)(=O)n1ccc(C)n1,–,–,82,–,–,–
COc1ccc2c(c1)C(=O)[C@@H](OC(=O)NCc1ccc3c(c1)OCO3)[C@H](c1ccc(OC)c(Br)c1)O2,–,–,–,–,–,–
CCn1c(O)c(N=NC(=O)c2cccnc2)c2cc(Br)ccc21,·,–,·,·,·,·
Cc1nc2ccccc2cc1OCc1ccc(Cl)cc1,–,–,·,–,–,–
CCCCCn1c(N2CCC(Cc3ccccc3)CC2)nc2c1c(=O)[nH]c(=O)n2C,·,·,·,–,99,·
O=C(N/N=C/c1ccc[nH]1)c1ccc([N+](=O)[O-])cc1,–,·,–,–,79.1,–
COc1ccc(/C=C/C(=O)c2ccc(C)c([N+](=O)[O-])c2)cc1O,1.4,–,·,–,100,1.2
O=C1NCC2(CCN(CCc3ccccc3)CC2)O1,·,–,·,·,·,·
Cc1ccc2c(c1)C(=O)CCCCC(=O)N2,·,–,·,·,·,·
COc1cc(C)ccc1OCCOCCOc1cc(C)c(C)cc1Br,–,–,–,–,–,–
CC(=O)N/N=C/C1=CCC2CC1C2(C)C (centres undefined),·,–,·,–,–,·
Nc1nc(NCCCN2CCOCC2)nc(Nc2ccc(F)cc2)c1[N+](=O)[O-],–,–,–,–,52,–
CCOC(=O)c1c(NC(=O)Cn2cnc([N+](=O)[O-])n2)sc2c1CCCC2,–,–,–,–,92,–
COc1cccc(-c2nnc(NC(=O)C3CCCCC3)o2)c1,–,–,·,–,66,–
CC(C)(C)NCc1cc(Cl)ccc1OCc1ccccc1F,·,–,–,–,–,·
CN(c1ccccc1)c1ccc(/C=C/[N+](=O)[O-])cc1,3.5,–,·,–,100,4.7
O=C(OCC(=O)N1CCCC1)c1cncc(Br)c1,–,–,100,–,–,–
O=C(/C=C/c1ccc2c(c1)OCO2)Nc1nc(-c2ccc(F)cc2F)cs1,–,–,–,–,–,5.8
Cc1ccc2[nH]c(=O)c(CN(Cc3ccc4c(c3)OCO4)Cc3nnnn3C3CCCC3)cc2c1,–,–,·,–,63.7,–
Cc1cccc(NC(=O)c2ccc(C(=O)c3ccccc3)o2)c1,·,–,–,–,–,·
CCC(C)NCCCCOc1ccc(C)cc1[N+](=O)[O-] (centres undefined),–,–,–,–,88,–
Cc1ccc(N2CCC(N3CCN(C4CCCCC4)C(CCO)C3)CC2)cc1 (centres undefined),·,–,·,–,53.5,·
CCNCc1ccc(OCc2ccccc2F)c(OC)c1,·,–,·,–,81,·
CCOC(=O)c1c(NC(=O)CN2C(=O)NC3(CCCCC3C)C2=O)sc(C)c1C (centres undefined),–,–,–,–,–,–
SMILES,HCT116 PTEN-null,Ins promoter up,Insulin prom inh,Autophagy mod,L major viab,HCT116 bCat-KO
COc1ccc(C(=O)c2ccc(N3CCN(C(=O)c4ccc(F)cc4)CC3)c(F)c2)cc1Br,–,–,–,–,–,–
CCC(C)(C(=O)NC1CCCCC1)N(Cc1cccs1)C(=O)c1ccccn1 (centres undefined),·,–,–,–,–,·
CCNC(=O)c1cc2c(=O)n3cccc(C)c3nc2n(CCc2ccccc2)c1=N,–,–,–,–,–,4.8
CCOc1cc(C(=O)Nc2ccccc2N2CCOCC2)ccc1OCC(=O)N1CCCCC1,·,–,·,–,–,·
COc1cc(/C=N/NC(=O)c2nc(C)cc(C)n2)ccc1O,–,–,–,–,–,–
O=c1c(Cl)c(NCc2ccccc2)cnn1C12CC3CC(CC(C3)C1)C2,–,–,–,–,92.6,–
CCOC(=O)c1c(-c2ccccc2)oc2ccc(O)c(CN3CCCC3)c12,–,–,–,–,99,–
COc1ccc(NC(=O)c2ccc(S(=O)(=O)N3CCOCC3)cc2)c(OC)c1,–,–,–,–,–,–
